Test results: PubChem BioAssay AID504806 (National Center for Advancing Translational Sciences (NCATS), 2011)
The source made the active and inactive calls. Calls follow the shape of the dose curve; as a rule, active = well fitted activation curve with a large enough effect; inactive = flat fitted curve, though single readings scatter.

Assay: Followup screen of LOPAC molecules that induce DNA re-replication in SW480 adenocarcinoma cells
Conditions: Hoechst nuclear DNA content imaging, 48 h; series mostly up to 46.1 µM
Source text: NIH Molecular Libraries Probe Production Network [MLPCN] NIH Chemical Genomics Center [NCGC] MLPCN Grant: Fast Track K99 CA136555 Assay Provider: Melvin DePamphilis, NICHD, NIH Assay Overview Eukaryotic cells normally restrict genome duplication to once per cell division. When this process is aberrant, DNA re-replication occurs when cells reinitiate DNA replication before the first round of replication is complete. DNA re-replication induces the DNA damage response, arrests cell proliferation, and triggers apoptosis. The cell cycle components cyclin A, Cdt-1, Cdc6 and geminin are critical regulators of this process and their misregulation results in DNA re-replication in normal and cancer cells. To identify compounds that induce re-replication in normal cells, an image-based assay was used to measure DNA content of nuclei, as detected by the fluorescent DNA binding dye, Hoechst. Cell nuclei were imaged by a fluorescence scanning plate imager and compounds that induce DNA re-replication were identified by the increase of nuclei with elevated fluorescence intensity.
Assay Protocol Summary For screening, 250 cells in 5 uL/well were dispensed into black clear 1536-well plates (Aurora) using a solenoid-based dispenser. Following transfer of 23 nL compound or DMSO vehicle by a pin tool, the plates were incubated 48 hr at 37 C and 5% CO2. After addition of 1 uL/well Hoescht stain, the plates were incubated 40 min at 37 C, 5% CO2 and total intensity of fluorescent objects (nuclei) were enumerated by an Acumen Explorer Ex3 (TTP LabTech) fluorescence scanning plate imager (405 nm excitation, 500-530 nm emission). Keywords: NIH Roadmap, MLPCN, MLI, MLSMR, qHTS, NCGC, DNA replication, cancer

Row | Compound | Potency
1 | CC(C)NP(=O)(NC(C)C)OP(=O)(NC(C)C)NC(C)C | inactive
2 | COc1cc([C@@H]2c3cc4c(cc3[C@H](O)[C@@H]3COC(=O)[C@H]23)OCO4)cc(OC)c1OC | 0.0239 µM (active)
3 | NCC#Cc1ccccc1 | 7.55 µM (active)
